Measurements as given in PubChem BioAssay (Tox21).
Results filed as inconclusive are left out. A number with no mark means an inactive call. Active and inactive are the calls of the source. Calls come from the whole dose curve; as a rule, active = well fitted cell-killing curve with a large enough effect in the repeat runs; inconclusive = weak or mixed curves, or effect the other way; inactive = no such curve, though single readings can be large or run the other way.

Assay: qHTS assay for identifying genotoxic compounds that show differential cytotoxicity against isogenic chicken DT40 cell lines with known DNA damage response pathways - Rev3 mutant cell line (AID 743014); note: nearly all actives have a fitted effect of over 55% in size
Conditions: chicken DT40 Rev3-/- viability, CellTiter-Glo, 40 h; series mostly up to 68.4 µM; activity, negative = cytotoxicity: at the top concentration
Excerpt: National Center for Advancing Translational Sciences [NCATS]
NIH Chemical Genomics Center [NCGC]
U.S. Environmental Protection Agency [EPA]
National Institutes of Environmental Health Sciences [NIEHS]
National Toxicology Program [NTP]
U.S. Food and Drug Administration [FDA]
DNA repair pathways play a critical role in cellular homeostasis by repairing DNA damage induced by endogenous processes and xenobiotics. Isogenic chicken DT40 cell lines deficient in different DNA repair pathways can be used to identify genotoxic compounds and aid in characterizing the nature of the DNA damage induced. Two DNA repair-deficient cell lines with disrupted genes, Rad54/Ku70 or Rev3, were used to screen the Tox21 10K compound library. Possible genotoxicity was based on the presence of a significant increase in cytotoxicity in one or more of the DNA repair-deficient cell lines compared to that observed in the parental DNA repair-proficient cell line. CellTiter Glo viability assay (Promega, Madison, WI) was used to measure cell viability in these cells after compound treatment. This assay includes the data from the Rev3 mutant cell line.
Tox21 Assay Protocol Summary:
300 DT40 mutant cells in 5 uL/well were dispensed into white, solid-bottom 1536-well plates using a Multidrop Combi (ThermoFisher Scientific, Waltham, MA) dispenser. After the assay plates were incubated at 37 C/5% CO2 for approximately 0.5 hour, 23 nL of compounds dissolved in DMSO, positive controls or DMSO only was transferred into the assay plate by a pintool work station (Kalypsys, San Diego, CA). The assay plates were incubated at 37 C/5% CO2 for 40 hours. After 5 uL per well of CellTiter-Glo reagent was added into each well of the assay plates, the plates were incubated for 30 min at room temperature and the luminescence intensity of the plates was measured using a ViewLux (PerkinElmer, Shelton, CT) plate reader.
% is set by controls: 0 for no effect and ±100 for the full control effect; potency is the fitted concentration of half-maximal effect.

Row | Compound | Potency | activity, negative = cytotoxicity
1 | Oc1ccc(Cl)cc1C1CCCC1 | 15.4 µM (active) | 
2 | OCC1(CO)COC(C(Cl)(Cl)Cl)OC1 |  | 13.2%
3 | CNCCC=C1c2ccccc2CCc2ccccc21 | 11.9 µM (active) | 
4 | O=P(O)(O)C(O)(Cn1ccnc1)P(=O)(O)O |  | -0.449%
5 | CC(=NCc1ccccc1)c1ccccc1O |  | 5.52%
6 | Cc1onc(-c2c(F)cccc2Cl)c1C(=O)N[C@@H]1C(=O)N2[C@@H]1SC(C)(C)[C@@H]2C(=O)O | inactive | 
7 | O=C(CCCCCCCCc1cccnc1)N1CCC(C=C(c2ccccc2)c2ccccc2)CC1 | 24.3 µM (active) | 
8 | COc1ccc(/C=N/NC(=O)c2ccncc2)c(C(=O)O)c1OC |  | -0.149%
9 | NCCCC[C@H](NC(=O)[C@@H]1CCCN1C(=O)[C@@H]1CSSC[C@H](N)C(=O)N[C@@H](Cc2ccc(O)cc2)C(=O)N[C@@H](Cc2ccccc2)C(=O)N[C@@H](CCC(N)=O)C(=O)N[C@@H](CC(N)=O)C(=O)N1)C(=O)NCC(N)=O | inactive | 
10 | CC(=O)OCC(=O)[C@@]1(O)CC[C@H]2[C@@H]3C[C@H](C)C4=CC(=O)C=C[C@]4(C)[C@H]3[C@@H](O)C[C@@]21C |  | -15.8%
11 | CCCCCCOC(=O)c1cccnc1 |  | 4.94%
12 | CC[C@H]1OC(=O)C[C@@H](O)[C@H](C)[C@@H](O[C@@H]2O[C@H](C)[C@@H](O[C@H]3C[C@@](C)(O)[C@@H](O)[C@H](C)O3)[C@H](N(C)C)[C@H]2O)[C@@H](CC=O)C[C@@H](C)C(=O)/C=C/C(C)=C/[C@@H]1CO[C@@H]1O[C@H](C)[C@@H](O)[C@@H](OC)[C@H]1OC | inactive | 
13 | CC(C)c1ncc([N+](=O)[O-])n1C |  | 0.23%
14 | CCOC(=O)COc1ccc2c(=O)cc(-c3ccccc3)oc2c1 |  | -8.33%
15 | O=C(O)COc1ccc(C(=O)c2cccs2)c(Cl)c1Cl | inactive | 
16 | O=c1[nH]c(=O)n([C@H]2C[C@H](O)[C@@H](CO)O2)cc1/C=C/Br |  | 0.131%
17 | CCC(C)(C)c1ccc(CC(C)CN2C[C@@H](C)O[C@@H](C)C2)cc1 (stereo not given in full) | 0.668 µM (active) | 
18 | C=CC1=C(C(=O)O)N2C(=O)[C@@H](NC(=O)/C(=N\O)c3csc(N)n3)[C@H]2SC1 (stereo in doubt) |  | -6.52%
19 | CCCCCCCCCCCCCCCCC(C(=O)O)C(O)(CC(=O)O)C(=O)O (stereo not given) |  | -8.54%
20 | CC(C)COC(=O)OCN1C(=O)CN(CCN2CC(=O)N(COC(=O)OCC(C)C)C(=O)C2)CC1=O |  | -12.8%

Row | Compound | Potency | activity, negative = cytotoxicity
21 | C=C1[C@H](CO)[C@@H](O)C[C@@H]1n1cnc2c(=O)[nH]c(N)nc21 | 0.0237 µM (active) | 
22 | CN=C(N)NCCC[C@H](N)C(=O)O | inactive | 
23 | Nc1c(CC(=O)O)cccc1C(=O)c1ccccc1 | inactive | 
24 | O=C(O)COc1ccccc1/C=N/NC(=O)c1ccncc1 |  | 11.1%
25 | CC/C(=C(/CC)c1ccc(OP(=O)(O)O)cc1)c1ccc(OP(=O)(O)O)cc1 |  | 17.9%
26 | O=C1CC[C@@H](C(=O)N[C@H]2C[C@@H]2c2ccccc2)N1 |  | 9.92%
27 | CC[C@@H](C)[C@H](N)C(=O)O |  | -5.67%
28 | CN1C(=O)C[C@@H](C(=O)N[C@@H](Cc2cnc[nH]2)C(=O)N2CCC[C@H]2C(N)=O)NC1=O |  | 1.21%
29 | FC(F)(F)C(F)(F)C(F)(F)C(F)(F)C(F)(F)F |  | -23.7%
30 | O=C(O)/C=C/C(O)c1ccc(Cl)cc1 (stereo not given) |  | 10.6%
31 | CCCCCCCCCC[N+](C)(CCCCCCCCCC)CCC[Si](OC)(OC)OC | 7.7 µM (active) | 
32 | CCOc1cc(CC(=O)N[C@@H](CC(C)C)c2ccccc2N2CCCCC2)ccc1C(=O)O |  | 1.35% [at 31.4 µM]
33 | COC(=O)[C@H]1[C@H]2C[C@H]3c4[nH]c5ccccc5c4CCN3C[C@H]2CC[C@@H]1O |  | 7.97%
34 | CN[C@H](CC(C)C)C(=O)N[C@H]1C(=O)N[C@@H](CC(N)=O)C(=O)N[C@H]2C(=O)N[C@H]3C(=O)N[C@H](C(=O)N[C@@H](C(=O)O)c4cc(O)cc(O)c4-c4cc3ccc4O)[C@H](O)c3ccc(c(Cl)c3)Oc3cc2cc(c3O[C@@H]2O[C@H](CO)[C@@H](O)[C@H](O)[C@H]2O[C@H]2C[C@](C)(N)C(O)[C@H](C)O2)Oc2ccc(cc2Cl)[C@H]1O (stereo not given in full) | inactive | 
35 | COc1cc2c(cc1OC)[C@@H](Cc1cc(OC)c(OC)c(OC)c1)[N+](C)(CCCOC(=O)CC/C=C/CCC(=O)OCCC[N+]1(C)CCc3cc(OC)c(OC)cc3[C@H]1Cc1cc(OC)c(OC)c(OC)c1)CC2 (stereo not given in full) |  | -12.7%
36 | CC(C)(S)C(=O)N[C@@H](CS)C(=O)O | inactive | 
37 | Cc1cc(F)ccc1-c1cc(N2CC[C@@H](O)[C@H]2CO)ncc1N(C)C(=O)C(C)(C)c1cc(C(F)(F)F)cc(C(F)(F)F)c1 | 8.5 µM (active) | 
38 | CCN(CC)CCNC(=O)c1ccc(NS(C)(=O)=O)cc1 |  | 4.62%
39 | CC(Cc1ccc(O)c(O)c1)C(C)Cc1ccc(O)c(O)c1 (stereo not given) | 30.6 µM (active) | 
40 | CCN1CCCC1CNC(=O)c1cc(S(=O)(=O)CC)ccc1OC (stereo not given) | inactive | 
